For experiment [1], the target named is Luciferin 4-monooxygenase (Photinus pyralis) (UniProt P08659). As to the kind of experiment: qHTS assay to identify small molecule inhibitors of firefly luciferase (AID 1224835). Also: nearly all actives have a fitted effect of over 25% in size. Also: potency is read from the fitted curve at half-maximal effect. The essentials: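 Biochemical qHTS: compounds run as interplate titrations against purified firefly enzyme, with D-luciferin and ATP each at its KM concentration. Light output recorded by CCD imaging.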

Experiment [2] can be described thus: qHTS assay to identify small molecule agonists of the constitutive androstane receptor (CAR) signaling pathway - cell viability counter screen (AID 1224836). Also: series mostly up to about 92 µM; nearly all actives have a fitted effect of over 45% in size. The essentials:
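HepG2-CYP2B6-hCAR, 2500 cells/well, 4 h pre-incubation; cpd 15 conc + PK11195 0.75 uM final; 23 h, 37 C/5% CO2; CellTiter-Fluor, fluorescence.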

Experiment [3] in a line: qHTS assay to identify small molecule antagonists of the constitutive androstane receptor (CAR) signaling pathway - cell viability counter screen (AID 1224837). Also: series mostly up to about 92 µM; nearly all actives have a fitted effect of over 45% in size. Put shortly:
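Multiplexed cytotoxicity read-out for the CAR antagonist screen: double-stable HepG2-CYP2B6-hCAR cells co-treated with 50 nM CITCO (final) and compound over 15 concentrations, incubated 23 hr, then assessed by CellTiter-Fluor fluorescence.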
(In qHTS, concentration-response curves come from the screen itself.)

In experiment [4] the target is Nuclear receptor subfamily 1 group I member 3 (Homo sapiens) (UniProt Q14994). As to the kind of experiment: qHTS assay to identify small molecule agonists of the constitutive androstane receptor (CAR) signaling pathway (AID 1224839). Also: nearly all actives have a fitted effect of over 15% in size. Also: potency is read from the fitted curve at half-maximal effect. The essentials: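 HepG2-CYP2B6-hCAR cells, 2500/well, 4 h pre-incubation; compounds 15 conc.; PK11195 0.75 uM final; 24 h, 37 C/5% CO2; ONE-Glo luciferase read.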

Experiment [5] is described as follows: qHTS assay to identify small molecule antagonists of the estrogen related receptor signaling pathway with the pleiotropic PPARgamma coactivator (PGC) from Tox21 10K library - cell viability counter screen (AID 1224840; active = well fitted cell-killing curve with a large enough effect in the repeat runs, not every such curve was filed as active; also: nearly all actives have a fitted effect of over 40% in size). The essentials:
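Step one, plate 2,000 PGC/ERR cells per well; step two, incubate 6 h at 37 C/5% CO2; step three, pin-transfer compounds; step four, incubate 17.5 h; step five, add CellTiter-Fluor and read fluorescence after 30 min.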

The nature of experiment [6]: qHTS assay to identify small molecule antagonists of the estrogen related receptor signaling pathway with the pleiotropic PPARgamma coactivator (PGC) from Tox21 10K library (AID 1224841; call rule not given here; also: actives are mostly falling curves and most rising ones were filed inactive; nearly all actives have a fitted effect of over 50% in size; also: potency is read from the fitted curve at half-maximal effect). The essentials:
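Antagonism in this quantitative HTS is taken from loss of luciferase signal in PGC/ERR cells. Cells (2,000/well) are treated with compounds in DMSO after a 6 h settling period and read by One-Glo luminescence after 18 h.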

The nature of experiment [7]: qHTS assay to identify small molecule agonists of the estrogen related receptor signaling pathway with the pleiotropic PPARgamma coactivator (PGC) from Tox21 10K library (AID 1224842). Also: nearly all actives have a fitted effect of over 15% in size. Put shortly:
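PGC/ERR reporter cell line, 2,000 cells per well, incubated 6 h at 37 C before 23 nL compound in DMSO was added. After 18 h at 37 C, One-Glo luminescence read following 30 min at room temperature.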

Experiment [8] addresses Thyrotropin receptor (Homo sapiens) (UniProt P16473). As to the kind of experiment: qHTS assay to identify small molecule agonists of the thyroid stimulating hormone receptor (TSHR) signaling pathway (AID 1224843; calls by dose curve; also: nearly all actives have a fitted effect of over 45% in size; also: potency is read from the fitted curve at half-maximal effect). Put shortly:
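TSHR-HEK293 cells in agonist mode, 30 min room-temperature step, then cAMP measured by competitive HTRF (cAMP-d2 with anti-cAMP cryptate) after 1 h at room temperature. Tested at 15 concentrations in triplicate.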

Experiment [9] is described as follows: qHTS assay to identify small molecule agonists of the hypoxia (HIF-1) signaling pathway - cell viability counter screen (AID 1224844; calls by dose curve; also: nearly all actives have a fitted effect of over 50% in size; also: potency is read from the fitted curve at half-maximal effect). Put shortly: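 Tox21 10K compounds were added to HRE-bla ME-180 cells (0.5% dialyzed FBS) and incubated 17 hrs at 37C; ATP-based CellTiter-Glo luminescence then reported cell viability in the same wells.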
For experiment [10], the target named is Nuclear receptor subfamily 1 group I member 3 (Homo sapiens) (UniProt Q14994). As to the kind of experiment: qHTS assay to identify small molecule antagonists of the constitutive androstane receptor (CAR) signaling pathway (AID 1224838). Also: nearly all actives have a fitted effect of over 40% in size. Also: potency is read from the fitted curve at half-maximal effect. The essentials:
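Compounds were titrated across 15 concentrations onto HepG2 cells double-stably expressing hCAR and a CYP2B6-2.2kb reporter, together with 50 nM CITCO (final). After 24 h at 37 C, luciferase activity was measured by luminescence.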

Each structure is given as a SMILES string. Where “and” joins values, the source holds several entries; their conditions need not be identical. Equal values may be shown once. Results filed as inconclusive are left out. Where a structure was tested more than once in an assay, its records may differ in their call. Calls of active or inactive are those of the source. Unless noted, calls follow the shape of the dose curve; as a rule, active = well fitted curve in the direction sought with a large enough effect in the repeat runs; inconclusive = weak or mixed curves; inactive = no such curve, though single readings can be large; an effect the other way counts as inactive or inconclusive.

Our source for the Potency values is PubChem BioAssay (Tox21).

Nuclear receptor subfamily 1 group I member 3 (Homo sapiens), sequence (Q14994 whole entry, looked up): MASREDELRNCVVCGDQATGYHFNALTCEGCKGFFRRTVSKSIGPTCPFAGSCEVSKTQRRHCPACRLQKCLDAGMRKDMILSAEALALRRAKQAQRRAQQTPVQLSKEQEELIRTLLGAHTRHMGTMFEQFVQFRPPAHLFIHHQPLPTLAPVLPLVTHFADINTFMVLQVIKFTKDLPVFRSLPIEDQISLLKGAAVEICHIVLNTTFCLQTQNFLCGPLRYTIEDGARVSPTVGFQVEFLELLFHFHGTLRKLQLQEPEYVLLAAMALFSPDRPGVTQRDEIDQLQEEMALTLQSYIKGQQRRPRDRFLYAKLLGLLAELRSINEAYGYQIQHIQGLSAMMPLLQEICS
Thyrotropin receptor (Homo sapiens), sequence (P16473 whole entry, looked up): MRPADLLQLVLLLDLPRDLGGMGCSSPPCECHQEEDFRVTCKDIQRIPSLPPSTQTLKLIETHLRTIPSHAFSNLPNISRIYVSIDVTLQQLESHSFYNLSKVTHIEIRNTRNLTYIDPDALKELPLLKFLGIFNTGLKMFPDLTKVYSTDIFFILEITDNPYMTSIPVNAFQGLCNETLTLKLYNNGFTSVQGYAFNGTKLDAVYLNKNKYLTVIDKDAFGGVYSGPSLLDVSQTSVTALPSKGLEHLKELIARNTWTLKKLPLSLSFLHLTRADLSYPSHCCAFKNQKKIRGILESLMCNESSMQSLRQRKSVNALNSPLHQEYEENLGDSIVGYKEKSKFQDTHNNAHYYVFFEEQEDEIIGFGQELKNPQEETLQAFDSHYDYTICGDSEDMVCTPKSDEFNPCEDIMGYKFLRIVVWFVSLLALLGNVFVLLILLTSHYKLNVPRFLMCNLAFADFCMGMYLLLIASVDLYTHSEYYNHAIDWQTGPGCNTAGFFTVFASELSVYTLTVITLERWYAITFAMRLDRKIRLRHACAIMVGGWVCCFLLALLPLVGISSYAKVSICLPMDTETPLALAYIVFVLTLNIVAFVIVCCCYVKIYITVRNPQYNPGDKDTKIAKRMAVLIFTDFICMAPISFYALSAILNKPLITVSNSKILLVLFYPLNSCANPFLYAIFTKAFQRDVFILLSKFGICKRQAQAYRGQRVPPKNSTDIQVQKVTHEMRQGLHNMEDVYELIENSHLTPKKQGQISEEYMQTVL
Luciferin 4-monooxygenase (Photinus pyralis), sequence (P08659 whole entry, looked up): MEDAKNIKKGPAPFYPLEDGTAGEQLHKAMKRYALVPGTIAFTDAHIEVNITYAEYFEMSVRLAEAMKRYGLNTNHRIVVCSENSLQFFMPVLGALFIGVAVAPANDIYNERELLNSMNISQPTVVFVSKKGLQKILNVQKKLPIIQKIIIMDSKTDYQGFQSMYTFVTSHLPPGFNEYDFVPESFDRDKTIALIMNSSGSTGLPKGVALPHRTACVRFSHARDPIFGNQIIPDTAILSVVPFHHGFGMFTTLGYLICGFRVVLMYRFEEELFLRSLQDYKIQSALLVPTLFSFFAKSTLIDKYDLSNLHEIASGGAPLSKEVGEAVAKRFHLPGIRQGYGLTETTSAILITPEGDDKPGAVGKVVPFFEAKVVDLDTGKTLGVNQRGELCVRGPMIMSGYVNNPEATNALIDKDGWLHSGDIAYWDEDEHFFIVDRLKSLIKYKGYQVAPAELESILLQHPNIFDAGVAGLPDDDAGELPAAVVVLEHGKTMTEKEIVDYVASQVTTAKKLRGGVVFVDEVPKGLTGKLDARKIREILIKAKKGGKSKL

Regarding `O=C(O)Cn1cnnn1`, the Potency entry in experiment [1], in [2], in experiment [3], in experiment [4], in experiment [5] and in experiment [6] was “inactive” each time. The Potency result in experiment [7], in experiment [8] and in experiment [9] was “inactive” each time.
As for `CN1C(=O)c2ccc([N+](=O)[O-])cc2C1=O`, the Potency result in experiment [1], in [2], in experiment [3], in experiment [4], in experiment [5] and in experiment [6] was “inactive” each time. For the same molecule, the Potency result in [7], in experiment [8] and in experiment [9] was “inactive” each time.
In the case of `COC(=O)c1cccc(C(=O)OC)c1`, the Potency result in experiment [1], in experiment [2], in experiment [3], in [10], in [4] and in [5] was “inactive” each time. Also, the Potency result in experiment [9] was “inactive”.
For the molecule `CCCCC(CC)COC(=O)CC(C(=O)OCC(CC)CCCC)S(=O)(=O)O` (configuration not stated), the Potency result in experiment [1], in experiment [2], in [3], in [10], in experiment [4] and in experiment [5] was “inactive” in each case. Moreover, the Potency in experiment [9] is 26.5 µM (active) and 21.9 µM (active).
Regarding `CCCC(=O)c1ccccc1`, the Potency result in [1], in [2], in [3], in experiment [4], in experiment [5] and in experiment [6] was “inactive” each time. The Potency result in experiment [7], in experiment [8] and in experiment [9] was “inactive” each time.
Turning to `CC(COc1ccccc1)N(CCCl)Cc1ccccc1` (configuration not stated), the Potency entry in [1], in experiment [2], in experiment [3], in experiment [10] and in experiment [5] was “inactive” each time. The Potency was 27.6 µM (active) and 8.63 µM (active) and 10.6 µM (active) in [4]; 30.9 µM (active) and 43.3 µM (active) and 29.8 µM (active) in [8]; 49.5 µM (active) and inactive in experiment [9].
For `[Cl][In]([Cl])[Cl]`, in [1], the Potency was 36.6 µM (active) and 39.9 µM (active). Moreover, the Potency entry in experiment [2], in experiment [3], in [10], in [4], in experiment [5] and in [9] was “inactive” throughout.
As for `Nc1nc2ccccc2[nH]1`, the Potency entry in [1], in [2], in experiment [3], in experiment [10], in experiment [4] and in experiment [5] was “inactive” each time. The Potency entry in experiment [8] and in [9] was “inactive” throughout.
As for `c1cc(C(c2ccc(OCC3CO3)cc2)C(c2ccc(OCC3CO3)cc2)c2ccc(OCC3CO3)cc2)ccc1OCC1CO1` (configuration not stated), the Potency was 16.5 µM (active) in [1]; 79.8 µM (active) and inactive in experiment [6]. Besides, the Potency entry in experiment [2], in experiment [3], in experiment [10], in experiment [5], in experiment [7] and in [8] was “inactive” throughout. For the same molecule, the Potency entry in experiment [9] is “inactive”.
In the case of `c1ccc2cc3c(ccc4ccccc43)cc2c1`, the Potency in [1] was 5.66 µM (active) and 8.94 µM (active); in experiment [4] it was 30.7 µM (active) and 27.3 µM (active). Further, the Potency entry in [2], in [3], in experiment [10], in [5], in experiment [8] and in experiment [9] was “inactive” in each case.
For the molecule `CCC(C)(C)C(=O)O[C@H]1C[C@@H](C)C=C2C=C[C@H](C)[C@H](CC[C@@H]3C[C@@H](O)CC(=O)O3)[C@H]21`, the Potency result in experiment [1], in [2], in experiment [3], in [10], in experiment [5] and in [8] was “inactive” each time.
For the molecule `CC(C)(O)CCC(C)(C)O`, the Potency result in [1], in [2], in [3], in experiment [4], in experiment [5] and in [6] was “inactive” each time. Further, the Potency result in experiment [7], in [8] and in experiment [9] was “inactive” each time.
With `CC(C)(C)c1ccc(O)c(C(C)(C)C)c1`, the Potency result in experiment [1], in experiment [2], in experiment [3], in experiment [10], in experiment [4] and in [7] was “inactive” in each case. Further, the Potency in [6] was 54.3 µM (active) and inactive; in experiment [9], 43.5 µM (active).
For the molecule `CC(C)CCOCc1ccccc1`, the Potency entry in experiment [1], in experiment [2], in experiment [3], in [4], in experiment [5] and in [6] was “inactive” throughout. Also, the Potency result in experiment [7], in experiment [8] and in experiment [9] was “inactive” each time.
With `CCOc1ccccc1C(N)=O`, the Potency entry in [1], in [2], in [3], in experiment [10], in [4] and in experiment [5] was “inactive” in each case. Also, the Potency entry in experiment [8] and in [9] was “inactive” each time.
For the molecule `BrC1CCC(Br)C(Br)CCC(Br)C(Br)CCC1Br` (configuration not stated), the Potency result in experiment [1], in experiment [2], in experiment [3], in [4], in experiment [7] and in experiment [9] was “inactive” each time. Besides, the Potency in experiment [10] was 21.6 µM (active) and 25.9 µM (active); in experiment [6], 30.5 µM (active).
Turning to `Cc1scc2c1N(C(=O)CN1CCN(C)CC1)c1ccccc1NC2=O`, the Potency result in [1], in [2], in experiment [3], in experiment [4], in [5] and in experiment [8] was “inactive” throughout. In experiment [9], the Potency entry was “inactive”.
For the molecule `NCCCCCC(=O)O`, the Potency entry in experiment [1], in [2], in experiment [3], in experiment [5], in [8] and in experiment [9] was “inactive” in each case.
